High-throughput results as filed in PubChem BioAssay.
The full list was thinned out, with hits kept by preference.
FECH inh – inhibitors of human ferrochelatase; 20,000 compounds, 3.3% hits; AID 1671448; purified FECH, Ni-mesoporphyrin absorbance 550 nm; P22830; calls only at 10 µM (by protocol);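 active = enzyme reaction rate more than 3 SD below the solvent-only control wells on the same plate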;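 note: lower slope than DMSO wells means FECH inhibition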
Target sequence (P22830 whole entry, looked up): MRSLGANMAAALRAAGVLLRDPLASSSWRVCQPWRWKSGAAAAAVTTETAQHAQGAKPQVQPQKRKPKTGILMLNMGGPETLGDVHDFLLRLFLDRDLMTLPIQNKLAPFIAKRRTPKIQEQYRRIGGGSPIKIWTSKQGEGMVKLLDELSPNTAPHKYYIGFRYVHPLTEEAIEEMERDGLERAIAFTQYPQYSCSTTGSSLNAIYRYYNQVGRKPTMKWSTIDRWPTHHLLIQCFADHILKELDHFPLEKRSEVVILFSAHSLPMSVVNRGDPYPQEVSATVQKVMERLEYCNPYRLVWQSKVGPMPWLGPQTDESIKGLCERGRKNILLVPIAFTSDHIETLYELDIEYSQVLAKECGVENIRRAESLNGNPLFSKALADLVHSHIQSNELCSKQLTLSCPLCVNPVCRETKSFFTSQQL
* hit, by the source's call; i = inactive; + = active, no number.

SMILES	FECH inh
CC1CCCN(c2nc(Nc3ccc(F)cc3)c3cnn(-c4ccccc4)c3n2)C1 (stereo not drawn)	i
Cc1sc2nc(CCN)nc(NCc3ccccc3-n3ccnc3)c2c1C	i
COc1cc(C(=O)Nc2ccccc2Sc2c(C)c(C)nc3ncnn23)cc(OC)c1OC	i
CCCc1cc(Sc2ccc(NC(=O)c3ccccc3C)cc2)n2ncnc2n1	i
CCCc1cc(=O)n2[nH]c(CNc3ccccc3CC)nc2n1	+
Cc1ccc(S(=O)(=O)NCc2nc3cccnc3n2C2CC2)cc1	i
CCCNC(=O)Cn1c(=O)n(Cc2ccc(C(=O)NC(C)C)cc2)c(=O)c2cc(OC)c(OC)cc21	i
CN1CC(=O)N(CC(=O)Nc2ccc(-c3ccno3)cc2)c2ccccc2C1=O	+
CNC(=O)c1ccc(Cn2c(=O)c3cc(OC)c(OC)cc3n(CC(=O)N3CCC(C)CC3)c2=O)cc1	+
CN(CCc1nc2ccc(Cl)cc2[nH]1)C(=O)c1ccccc1O	i
NS(=O)(=O)c1ccc(NC(=O)c2cc(-c3ccccc3)on2)cc1	i
CCc1c(C)nc2ncnn2c1Sc1ccc(NS(=O)(=O)c2cc(Cl)ccc2OC)cc1	+
Cc1ccc(CN2CCN(CC(=O)Nc3ccccc3F)S2(=O)=O)cc1	i
O=C1CC2(CCN(CCc3ccccc3)CC2)CN1	+
CCC1CN(C(=O)c2nn(C)c3c2CCCC3)CCC(=O)N1Cc1ccccc1 (stereo not drawn)	i
O=S(=O)(c1cccc(Cl)c1)N1CCN(Cc2nc3cccnc3n2-c2cccc(F)c2)CC1	i
COc1ccccc1-c1ncc(CN2CCC3(CCNCC3)CC2)cn1	i
Cc1ccccc1-c1cc(N2CCN(C(=O)NC3CCCCC3)CC2)ncn1	i
CCn1cc(-c2nnc(SCC(=O)O)n2-c2cccc(Cl)c2)cn1	i
Cc1ccc2cc(-c3noc(CCC(=O)Nc4ccccc4C)n3)c(=O)[nH]c2c1	i
O=C1CCCCCN1CC(=O)N1CCn2cncc2C1	i
Cc1ccc(-c2nc3cccnc3n2CCNS(=O)(=O)c2ccc(CC(C)C)cc2)cc1	i
O=C(CN1CCCN(Cc2ccc(Cl)cc2)S1(=O)=O)Nc1cccc(Cl)c1	+
CCCCOc1ccc(S(=O)(=O)N2CCN(c3nc(C)cc(N4CCCCC4)n3)CC2)cc1	i
Oc1cccc2ccc(CN3CCCC(OCc4cccnc4)C3)nc12 (stereo not drawn)	i
SMILES	FECH inh
Cc1cccc(-c2ccc(N3CCCC(C(=O)NCCCN4CCOCC4)C3)nn2)c1 (stereo not drawn)	i
CCCn1cnnc1CNC1CCN(c2ccc3c(c2)OCO3)CC1	i
COc1ccc(S(=O)(=O)N2CC(=O)N(c3ccc(C)c(F)c3)C(C)(C(=O)NC3CCCCC3)C2)cc1 (stereo not drawn)	i
CCN(CC)C(=O)[C@@H]1C[C@@H](N)CN1Cc1cnn(-c2ccccc2F)c1	i
CC(C)CNC(=O)c1nc[nH]c1C(=O)NCC(C)(C)C	i
OCC1(Cn2cnc(-c3ccccc3)c2-c2ccc3c(c2)OCCO3)CCOCC1	i
Cc1ccc(NC(=O)CN2CCCC(OCc3ccccn3)C2)cc1C (stereo not drawn)	+
CC(C)Cc1c(-c2ccccc2)ncn1CCSc1nccn1C	i
CCOC(=O)CCc1c(C)nc2nc(CNc3ccc(C)c(Cl)c3)[nH]n2c1=O	+
Cc1cc2nc(CSCC(=O)Nc3ccccc3Cl)cc(=O)n2o1	i
CCc1c(C)nc2ncnn2c1Sc1ccc(NC(=O)Nc2ccccc2OC)cc1	i
COc1ccc(NCc2cc(=O)n3[nH]c(NCc4ccccc4)nc3n2)cc1	i
O=C(NC1CC1)c1nc[nH]c1C(=O)NC1CCCCNC1=O (stereo not drawn)	+
COc1ccc(CNc2nc3nc(CNc4ccc(Cl)cc4)cc(=O)n3[nH]2)cc1	i
Cc1nnc(-c2cn(CC(=O)Nc3ccc(S(N)(=O)=O)cc3)c3ccccc23)o1	i
Cc1ccc(C)c(CN2CC(=O)N(Cc3cccc(C(F)(F)F)c3)c3ccccc3S2(=O)=O)c1	i
CN(Cc1ccncc1)Cc1nc(-c2cccnc2)no1	i
N[C@@H]1c2ccccc2C2(CCN(C(=O)Cc3c[nH]c4ccccc34)CC2)[C@H]1O	i
Cc1ccc(-n2ncc3c(-n4nc(C)cc4NC(=O)c4ccc(F)c(F)c4)ncnc32)c(C)c1	i
CCCc1cc(Sc2ccc(NC(=O)Nc3cccc(Cl)c3)cc2)n2ncnc2n1	i
CCCNC(=O)c1[nH]cnc1C(=O)NC1CCc2ccccc21 (stereo not drawn)	i
CC(=O)Nc1ccccc1NC(=O)CN1CCC(Oc2cccc(C)c2)CC1	i
CCC(=O)Nc1nc2n(n1)C(c1ccccc1)C=C(c1ccc(Cl)cc1)N2 (stereo not drawn)	i
CCc1cccc(NC(=O)Cn2c(=O)c3cnc(-c4ccccc4)nc3n(C)c2=O)c1	i
Cc1cccc(NC(=O)N2CCN(c3cc(-c4cccc(C)c4)ncn3)CC2)c1	i
CC(=O)c1ccc(NC(=O)CN2CCCN(Cc3ccccc3Cl)S2(=O)=O)cc1	i
CCc1c(C)nn(CCNC(=O)c2cnn3ccn(C)c23)c1C	i
Cc1ccn2c(=O)cc(COc3cccc(NC(=O)c4ccco4)c3)nc2c1	+
O=C(COc1ccc(F)cc1)NCCn1c(-c2ccncc2)nc2cccnc21	i
COc1ccccc1CNC(=O)CN(C)Cc1c(C)nn(C)c1C	i
